Test [1] is described as follows: viability loss in pontine glioma line – cell-based, SU-DIPG-XVII, MIPE5.0, CellTiter-Glo, qHTS, dose response (AID 1347060; cut-off not given, nearly all actives have AC50 up to about 26 µM;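 on AC50: cells exposed to compound for 48 hours before viability readout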). The following applies: CellTiter-Glo ATP luminescence. On the technique in general: ATP-based viability assays read luminescence as a measure of living cells.
The nature of test [2]: viability loss in pontine glioma line – cell-based, JHH-DIPG-1, MIPE4.0, CellTiter-Glo, qHTS, dose response (AID 1347062; cut-off not given, nearly all actives have AC50 up to about 27 µM;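 on AC50: cells exposed to compound for two days before readout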). To be noted: JHH-DIPG-1 viability, CellTiter-Glo ATP luminescence.
Test [3] can be described thus: viability loss in pontine glioma line – cell-based, SU-DIPG-XXV, MIPE5.0, CellTiter-Glo, qHTS, dose response (AID 1347065; cut-off not given, nearly all actives have AC50 up to about 26 µM;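 further: cells exposed to compound for 48 hours before ATP readout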). To be noted: CellTiter-Glo ATP luminescence.
Test [4] is described as follows: growth inhibition of DIPG cells – cell-based, MIPE4.0 library, CellTiter-Glo luminescence, qHTS (AID 1347066; cut-off not given, nearly all actives have AC50 up to about 30 µM;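 further: cells exposed to compound for 48 hours before readout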). The following applies: SU-DIPG-VI viability, CellTiter-Glo ATP luminescence.
Test [5] in a line: viability loss in pontine glioma line – cell-based, SU-DIPG-XIII, MIPE5.0, CellTiter-Glo, qHTS, dose response (AID 1347064; cut-off not given, nearly all actives have AC50 up to about 23 µM;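 on AC50: cells exposed to compound for 48 hours before the viability read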). The following applies: CellTiter-Glo ATP luminescence.
Test [6] in a line: JHH-DIPG-1 glioma cell viability, MIPE5.0 library, CellTiter-Glo luminescence, qHTS (AID 1347067; cut-off not given, nearly all actives have AC50 up to about 26 µM;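 further: cells exposed to compound for 48 hours before readout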). The following applies: JHH-DIPG-1 glioma viability, CellTiter-Glo ATP luminescence.
Test [7] can be described thus: growth inhibition of DIPG cells – cell-based, MIPE5.0 library, qHTS (AID 1347068; cut-off not given, nearly all actives have IC50 up to about 30 µM;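 on IC50: cells exposed to compound for 48 hours before viability readout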). The following applies: SU-DIPG-XXV viability. In general terms: qHTS replaces the single test concentration by a dilution series.
A short description of test [8]: viability loss with induced miR-34 in A549 – imaging, A549 dox-inducible miR-34, nuclei and caspase counts, primary screen (AID 1347080;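 active means compounds whose cell count with miR-34 switched on is under 0.7 times the count with it off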). The following applies: A549 miR-34 inducible, Hoechst nuclei count, 48 h.
Test [9] is described as follows: MELAS cybrid and Rieske KO viability enhancers – cell-based, MELAS cybrids, Rieske KO mouse fibroblasts, CellTiter-Glo, primary screen (AID 1508586;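 active means mean z-score across replicates of 1.96 or higher in either the MELAS or the Rieske mutant cell line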;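 further: z relative to plate mean and SD of compound and empty wells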). The following applies: low glucose.
The nature of test [10]: drug combination growth inhibition, ovarian cancer – cell-based, oncology-focused library, rucaparib conditional, profiling panel (AID 1508598). To be noted: patient-derived ovarian cancer cells, CellTiter-Glo viability, 144 h, stronger effect = lower value.
Test [11] in a line: compounds altering HSF1 focus formation in cells – imaging, Selleck Cancer Library (AID 1347162; in the data active means plate-normalised HSF1 focus index below about 0.46). To be noted: human cells, HSF1 nuclear foci imaging, at 10 µM; SSMD: measured here: HSF1 foci SSMD mean; cell count: measured here: cell number; plate-normalised HSF1 focus index: stronger effect = lower value.
The mark [12] stands for this setting: stronger effect = lower value, cell number ratio, induced over uninduced.
Setting [13] is: measured here: relative caspase fold change +Dox/-Dox.
[14] abbreviates: measured here: total cells with miR-34 induction, stronger effect = lower value.
Where [15] appears, read: measured here: total cells without miR-34 induction.
Setting [16] is: MELAS cybrid survival, CellTiter-Glo 48 h, stronger effect = higher value.
Where [17] appears, read: Rieske KO mouse fibroblast survival, CellTiter-Glo 72 h.
The mark [18] stands for this setting: at 0.000305 µM, OCI-C5x cells, with rucaparib 10 µM, 100% = cells with rucaparib alone.
Where [19] appears, read: at 0.000305 µM, OCI-C5x cells, without rucaparib.
Where [20] appears, read: at 0.000305 µM, OCI-P5x cells, with rucaparib 20 µM, 100% = cells with rucaparib alone.
Setting [21] is: at 0.000305 µM, OCI-P5x cells, without rucaparib.
Setting [22] is: at 0.00122 µM, OCI-C5x cells, with rucaparib 10 µM, 100% = cells with rucaparib alone.
The mark [23] stands for this setting: at 0.00122 µM, OCI-C5x cells, without rucaparib.
Where [24] appears, read: at 0.00122 µM, OCI-P5x cells, with rucaparib 20 µM, 100% = cells with rucaparib alone.
Where [25] appears, read: at 0.00122 µM, OCI-P5x cells, without rucaparib.
Where [26] appears, read: at 0.00488 µM, OCI-C5x cells, with rucaparib 10 µM, 100% = cells with rucaparib alone.
Where [27] appears, read: at 0.00488 µM, OCI-C5x cells, without rucaparib.
The mark [28] stands for this setting: at 0.00488 µM, OCI-P5x cells, with rucaparib 20 µM, 100% = cells with rucaparib alone.
[29] abbreviates: at 0.00488 µM, OCI-P5x cells, without rucaparib.
[30] abbreviates: at 0.0195 µM, OCI-C5x cells, with rucaparib 10 µM, 100% = cells with rucaparib alone.
[31] abbreviates: at 0.0195 µM, OCI-C5x cells, without rucaparib.
Setting [32] is: at 0.0195 µM, OCI-P5x cells, with rucaparib 20 µM, 100% = cells with rucaparib alone.
[33] abbreviates: at 0.0195 µM, OCI-P5x cells, without rucaparib.
Setting [34] is: at 0.0781 µM, OCI-C5x cells, with rucaparib 10 µM, 100% = cells with rucaparib alone.
[35] abbreviates: at 0.0781 µM, OCI-C5x cells, without rucaparib.
Setting [36] is: at 0.0781 µM, OCI-P5x cells, with rucaparib 20 µM, 100% = cells with rucaparib alone.
Setting [37] is: at 0.0781 µM, OCI-P5x cells, without rucaparib.
The mark [38] stands for this setting: at 0.313 µM, OCI-C5x cells, with rucaparib 10 µM, 100% = cells with rucaparib alone.

Values joined by “and” are separate entries in the source; they are usually repeats but may differ in a detail not shown here. Equal values may be shown once. Records with an inconclusive call do not appear. Active and inactive are the calls of the source.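 How the source made its calls, unless noted: active means normalized viability below 100% at a tested concentration; inactive means the rest.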

A word on the AC50: it is the concentration giving half of the maximal activity seen. By IC50 is commonly meant the concentration at which inhibition is half-maximal. For orientation: viability means a read-out of living cells in per cent, often relative to untreated cells.

Consider `CCC(C)SSc1ncc[nH]1` (stereo not drawn), for which the AC50 in [1] is 14.8 µM (active); in test [2] it was 23.5 µM (active); in [3] it was 11.8 µM (active); in test [4], 26.4 µM (active).

Take `CS(=O)(=O)Oc1ccc2c(NC(N)=O)c(C(=O)c3ccc(Cl)cc3Cl)oc2c1`: the compound was classed as inactive in [1], in test [5], in test [3], in test [6] and in test [7]. For the same compound, the AC50 in test [2] is 2.35 µM (active).

For the compound `CN[C@H]1CCc2cc(OC)c(OC)c(OC)c2-c2ccc(OC)c(=O)cc21`, the AC50 in test [1] is 0.105 µM (active); in test [2], 0.0148 µM (active); in test [5] it was 0.132 µM (active); in test [3], 0.166 µM (active); in test [6], 0.148 µM (active). Also, the IC50 in [7] was 0.148 µM (active).

For the compound `N#Cc1cc(NC(=O)Nc2nnc(-c3ccncc3)s2)ccc1-c1cn[nH]c1`, the AC50 in test [1] was 0.372 µM (active). Moreover, the call in test [2], in [5], in test [3], in [4] and in test [7] was inactive.

Regarding `Cc1ccc(S(=O)(=O)Nc2nc3ccccc3nc2Nc2ccc3nsnc3c2)cc1`, the outcome in test [1], in test [5], in [6] and in [7] was inactive. Moreover, the AC50 in test [2] was 0.512 µM (active). Also, the results for the fold change in test [8] (setting [12]) and in [8] (setting [13]) were 0.883 (inactive) and 1.38, respectively. The cell count in [8] (setting [14]) was found to be 3480; in test [8] (setting [15]), 3940. For the same compound, the z-score in test [9] (setting [16]) was -0.561 (inactive); in test [9] (setting [17]), 0.136. For the same compound, the viability in test [10] (setting [18]) was 107% (inactive); in test [10] (setting [19]), 120% (inactive); in test [10] (setting [20]), 124% (inactive); in [10] (setting [21]), 116% (inactive); in [10] (setting [22]), 122% (inactive); in [10] (setting [23]), 132% (inactive). The viability is 131% (inactive) in test [10] (setting [24]); 117% (inactive) in test [10] (setting [25]); 112% (inactive) in test [10] (setting [26]); 130% (inactive) in test [10] (setting [27]); 125% (inactive) in test [10] (setting [28]); 115% (inactive) in [10] (setting [29]). Further, the viability is 123% (inactive) in test [10] (setting [30]); 132% (inactive) in test [10] (setting [31]); 120% (inactive) in test [10] (setting [32]); 108% (inactive) in test [10] (setting [33]); 122% (inactive) in test [10] (setting [34]); 124% (inactive) in test [10] (setting [35]). The viability in test [10] (setting [36]) was 125% (inactive); in test [10] (setting [37]), 110% (inactive); in test [10] (setting [38]) it was 112% (inactive); in test [10] (at 0.313 µM, OCI-C5x cells, without rucaparib), 74.9% (active); in [10] (at 0.313 µM, OCI-P5x cells, with rucaparib 20 µM, 100% = cells with rucaparib alone), 117% (inactive); in test [10] (at 0.313 µM, OCI-P5x cells, without rucaparib), 106% (inactive). Also, the viability in test [10] (at 1.25 µM, OCI-C5x cells, with rucaparib 10 µM, 100% = cells with rucaparib alone) is 115% (inactive); in test [10] (at 1.25 µM, OCI-C5x cells, without rucaparib), 121% (inactive); in test [10] (at 1.25 µM, OCI-P5x cells, with rucaparib 20 µM, 100% = cells with rucaparib alone) it was 110% (inactive); in test [10] (at 1.25 µM, OCI-P5x cells, without rucaparib), 105% (inactive); in test [10] (at 5 µM, OCI-C5x cells, with rucaparib 10 µM, 100% = cells with rucaparib alone), 107% (inactive); in test [10] (at 5 µM, OCI-C5x cells, without rucaparib) it was 117% (inactive). Also, the viability in test [10] (at 5 µM, OCI-P5x cells, with rucaparib 20 µM, 100% = cells with rucaparib alone) was 95.1% (active); in [10] (at 5 µM, OCI-P5x cells, without rucaparib), 102% (inactive).

On to `COc1ccc2c(c1)c(C1=C(c3c[nH]c4ccccc34)C(=O)NC1=O)cn2CCCN(C)C`, for which the AC50 in [1] is 20.9 µM (active); in test [2], 16.6 µM (active); in test [3], 20.9 µM (active); in test [6], 20.9 µM (active). In addition, the IC50 in test [7] is 29.5 µM (active). Further, the fold change in test [8] (setting [12]) was 0.91 (inactive) and 0.965 (inactive); in test [8] (setting [13]) it was 0.481 and 1.22. The cell count was 4170 and 4590 in test [8] (setting [14]); 4580 and 4760 in [8] (setting [15]). Moreover, the figures for the z-score in [9] (setting [16]) and in test [9] (setting [17]) were -0.592 (inactive) and -0.0818, respectively.

In the case of `COc1cc2c(cc1OC)CC(=O)N(CCCN(C)C[C@H]1Cc3cc(OC)c(OC)cc31)CC2`, the outcome in test [1], in test [2], in test [5], in [3], in test [4] and in test [6] was inactive. For the same compound, the call in [7] was inactive.

`O=C1NC(=O)/C(=C/c2cccc(C(F)(F)F)c2)S1`: the call in test [1], in test [2], in [3], in [4], in test [6] and in test [7] was inactive.

Regarding `C[C@@H]1CN(Cc2ccc(F)cc2)[C@@H](C)CN1C(=O)c1cc2c(C(=O)C(=O)N(C)C)cn(C)c2cc1Cl`, the result in [1], in [2], in test [5] and in [7] was inactive.

In the case of `Cc1ccc(C(=O)N(CCCN)[C@@H](c2nc3cc(Cl)ccc3c(=O)n2Cc2ccccc2)C(C)C)cc1`, the AC50 in [1] is 0.0166 µM (active); in [2], 13.2 µM (active); in test [5], 5.9 µM (active); in [3] it was 0.00934 µM (active); in [6], 9.34 µM (active). Also, the half-inhibitory concentration (IC50) in [7] was 0.0166 µM (active). The SSMD in [11] was -9.79. In test [11], the cell count worked out at 3920. Besides, in [11], the plate-normalised HSF1 focus index is 0.497 (inactive). The viability was 104% (inactive) in test [10] (setting [18]); 109% (inactive) in test [10] (setting [19]); 95.5% (active) in test [10] (setting [20]); 101% (inactive) in test [10] (setting [21]); 90.5% (active) in test [10] (setting [22]); 116% (inactive) in test [10] (setting [23]). Moreover, the viability in test [10] (setting [24]) was 78.5% (active); in test [10] (setting [25]), 81.4% (active); in [10] (setting [26]) it was 44.7% (active); in test [10] (setting [27]), 76.6% (active); in test [10] (setting [28]) it was 68.7% (active); in [10] (setting [29]), 66.4% (active). Besides, the viability is 43.1% (active) in test [10] (setting [30]); 55.9% (active) in test [10] (setting [31]); 51.4% (active) in [10] (setting [32]); 21.1% (active) in test [10] (setting [33]); 47.4% (active) in test [10] (setting [34]); 65.7% (active) in test [10] (setting [35]). Further, the viability in test [10] (setting [36]) was 55.4% (active); in test [10] (setting [37]), 24.5% (active); in test [10] (setting [38]), 56.5% (active).

For the origin of these results see PubChem BioAssay.
